# Compound activity deposited in PubChem BioAssay by National Center for Advancing Translational Sciences (NCATS).
# TRPV1 PAM: HTS Assay for Compounds that Act as Potentiators of the Vanilloid Receptor 1 | TRPV1-expressing cells, Fluo-8 calcium influx, capsaicin EC20 potentiation | potentiation, % at 8.33 µM | AID 540277, 2011 | 320,000 tested, 0.02% active | Transient receptor potential cation channel subfamily V member 1 (Homo sapiens), Q8NER1; in the data active = potentiation above about 80%; inconclusive = between about 30% and that limit
#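 TRPV1-expressing cells were cultured overnight at 35.5C and loaded with Fluo-8 calcium dye for 40 to 90 min at room temperature. After a 10 s baseline, compound was added and calcium influx was read kinetically for 3 min (ex 480/em 520 nm).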
# TRPV1 ag: HTS Assay for Compounds that Act as Agonists of the Vanilloid Receptor 1. TRPV1-expressing cells, Fluo-8 calcium influx, agonist mode. 320,000 tested, 0.19% active. activation, % at 8.33 µM. Transient receptor potential cation channel subfamily V member 1 (Homo sapiens), Q8NER1; in the data active = activation above about 80%; inconclusive = between about 30% and that limit
#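 Cells expressing TRPV1 were dye-loaded with Fluo-8 and read kinetically: 10 s baseline, 3 min after compound (agonist portion), then 2 min after EC20 capsaicin (allosteric enhancer portion). Calcium-bound dye fluorescence at 480/520 nm.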
# D1 ag: Allosteric Agonists of the Human D1 Dopamine Receptor: qHTS | D(1A) dopamine receptor (Homo sapiens), P21728 | HEK293 T-REx D1 cells, calcium flux, agonist mode | activation, % at 2 µM | 360,000 tested, 1% active; in the data active = activation above about 30%
# Target sequence (P21728 whole entry, looked up): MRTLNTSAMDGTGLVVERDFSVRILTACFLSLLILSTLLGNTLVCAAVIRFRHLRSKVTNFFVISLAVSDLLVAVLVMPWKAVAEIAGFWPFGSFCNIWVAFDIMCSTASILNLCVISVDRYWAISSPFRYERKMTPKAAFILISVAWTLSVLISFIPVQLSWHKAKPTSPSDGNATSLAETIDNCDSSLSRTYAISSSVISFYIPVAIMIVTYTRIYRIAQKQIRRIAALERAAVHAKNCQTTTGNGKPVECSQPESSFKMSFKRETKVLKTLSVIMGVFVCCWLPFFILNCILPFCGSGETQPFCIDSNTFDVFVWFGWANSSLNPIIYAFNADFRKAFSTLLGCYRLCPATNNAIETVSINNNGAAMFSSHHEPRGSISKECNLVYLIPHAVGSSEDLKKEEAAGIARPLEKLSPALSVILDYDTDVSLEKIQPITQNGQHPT
#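 Agonism was scored from calcium flux recorded over 180 s (1 read/s) after pintool compound addition, following a 10-cycle baseline. Cells were inducible force-coupled HEK293 TREx D1, plated overnight at 30 C and loaded with no-wash calcium dye.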
# D1 PAM: Potentiators of Human D1 Dopamine Receptor: qHTS | D(1A) dopamine receptor (Homo sapiens), P21728 | HEK293 TREx D1 cells, calcium flux, dopamine EC20 potentiation | potentiation, % at 10 µM | 360,000 tested, 0.036% active | AID 504651, 2011; in the data active = potentiation above about 30%
# D1 antag: Antagonist of Human D 1 Dopamine Receptor: qHTS; activity change, negative = inhibition, % at 10 µM; AID 504652, 2011; 360,000 tested, 3.2% active; HEK293 TREx D1 cells, calcium flux, dopamine EC80; active compounds read low; D(1A) dopamine receptor (Homo sapiens), P21728; in the data active = activity change below about -30%
#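 Calcium flux readout: force-coupled, inducible Hek293 Trex D1 line, cells induced overnight at 30 C with tetracycline, dye-loaded 30–90 min at RT. Antagonism scored against EC80 dopamine challenge given 180 s after compound.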
# A number is an active result; . = inactive; ? = inconclusive; / = no result shown. An excerpt weighted towards active compounds, which were near 4.2% of everything screened.
SMILES,TRPV1 PAM,TRPV1 ag,D1 ag,D1 PAM,D1 antag
CC(=O)N1CCc2c(sc(NC(=O)CSc3ccccc3)c2-c2nc3ccccc3s2)C1,.,.,.,.,.
FC(F)(F)c1cccc(NC(=S)NNC(=S)Nc2cccc(C(F)(F)F)c2)c1,.,.,.,.,-33.6
CCOC(=O)c1c(NC(=O)CSc2ncccn2)sc2c1CCN(Cc1ccccc1)C2,.,.,.,.,-78
Cc1ccc(-c2cn(CCN)c(-c3ccc(Cl)nc3)n2)cc1,.,.,.,.,.
CCc1nnc(NS(=O)(=O)c2ccc(NCc3cc(Cl)cc(Cl)c3O)cc2)s1,.,.,33,.,.
Cc1[nH]c2ccccc2c1SCC(=O)N1CCC(C)CC1,.,.,.,.,-49
Cc1ccc(Nc2c(-c3ccc(N(C)C)cc3)nc3ccccn23)cc1,/,/,.,.,-30
O=C(Nc1ccc(N2CCOCC2)cc1)C1(c2ccc(Cl)cc2)CCC1,.,.,43.2,.,.
CCOC(=O)c1nn2c(C(F)(F)F)cc(-c3ccc(OC)cc3)nc2c1Br,.,.,34.8,.,.
COc1ccc(Cl)cc1NC(=O)NCCn1c(=O)oc2ccc(C)cc21,/,/,.,.,.
Cc1cc([N+](=O)[O-])ccc1NCc1ccccc1,.,.,.,.,-32
COc1ccc(CCN(C)C(=S)Nc2ccc(SC(F)F)cc2)cc1OC,.,.,.,.,.
COc1ccccc1N1CCN(C(=O)C2C3C=CC4(CN(Cc5ccccc5Cl)C(=O)C24)O3)CC1 (stereo not given),.,.,.,.,-34.6
O=C1NC(=Nc2ccccc2Cl)SC1(CO)CO,.,.,.,.,.
CCCCNS(=O)(=O)c1ccc(N2CCCCS2(=O)=O)cc1,/,/,.,.,.
CCCCOC(=O)c1ccc(NC2=NS(=O)(=O)c3ccccc32)cc1,/,/,.,.,-43
Cc1ccc(-n2nc(C(=O)N3CCN(c4cccc(C(F)(F)F)c4)CC3)c3c4ccccc4n(C)c3c2=O)cc1,/,/,.,.,.
CCCc1nnc(NC(=O)Cn2c(=O)oc3ccccc32)s1,.,.,.,.,.
COc1ccc(CCNCc2c(C(=O)O)c(C)n(Cc3ccccc3C)c2C)c(OC)c1,/,/,.,.,.
O=C(NC1CCCCC1)C1CCCN(S(=O)(=O)c2cccc3cccnc23)C1 (stereo not given),.,.,.,.,-30
CCOC(=O)c1c(C)sc(-c2c(-c3cc(C)ccc3C)[nH]c3c2c(=O)n(C)c(=O)n3C)c1O,/,/,276.6,.,.
N#Cc1nc(/C=C/c2ccc(F)cc2)oc1N1CCCCC1,/,/,.,.,.
Cc1cc(C)c(/C=C/c2onc(C)c2S(=O)(=O)N2CCC(C(=O)NCC(C)c3ccccc3)CC2)c(C)c1 (stereo not given),/,/,.,.,.
OC1CCN(C(=S)Nc2ccc(Nc3ccccc3)cc2)CC1,.,.,.,.,.
CCc1cc2c(cc3c(=O)n(CC(=O)NCCc4ccc(OC)cc4OC)nc(CC)n32)s1,/,/,.,.,.
SMILES,TRPV1 PAM,TRPV1 ag,D1 ag,D1 PAM,D1 antag
Cc1cccc(-c2nc(Cn3c(SCc4cc(C)ccc4C)nc4ccncc43)c(C)o2)c1,/,/,.,.,.
CCCCC(=O)Nc1nc(C)c(C(C)=O)s1,.,.,.,/,-50
Cc1ccccc1OCC(O)CN1CCN(CC(O)COc2ccccc2C)C(C)C1 (stereo not given),.,.,.,.,-40.3
CCNC(=O)N1CCN(CCCC(c2ccc(F)cc2)c2ccc(F)cc2)CC1,.,?,.,.,-73
Cc1ccc2nc(N/C(=N/S(=O)(=O)c3ccc(F)cc3F)c3ccccc3)sc2c1,.,.,.,.,.
Cc1cccc(CN2C(=O)/C(=C\c3ccc(C(=O)NCCCN4CCN(C)CC4)cc3)Oc3ccccc32)c1,.,.,.,.,.
O=C(COC(=O)[C@@H]1CC(O)CN1S(=O)(=O)c1ccccc1[N+](=O)[O-])Nc1ccc2ccccc2c1 (stereo not given in full),.,.,.,.,-32
COc1ccc(OCCCn2c(=O)oc3ccc(C)cc32)cc1,/,/,73,.,-32
N#C/C(=C\c1ccc(N2CCOCC2)o1)C(=O)NC1CCCCC1,.,.,69,.,.
Cc1nn(C)c(C)c1N1C(=O)c2cccc3c(N)ccc(c23)C1=O,.,93.5,355.5,.,.
Cc1ccc(NC(=O)Nc2c[nH]c(=O)[nH]c2=O)c(Cl)c1,/,/,.,.,.
CC1CN(CC(O)COc2ccccc2C(C)(C)C)CC(C)O1 (stereo not given),.,.,123.7,.,-30.7
O=C(CN1CCOCC1)Nc1nc(-c2ccccc2)cs1,.,85,.,.,.
CC(C)Oc1cccc(C(=O)NC(=S)Nc2ccccc2)c1,.,.,.,.,-35.3
N#C/C(=C\c1cn(Cc2ccccc2)c2ccccc12)C(=O)NCc1ccco1,.,?,.,.,.
CC(C)c1nn2c(=O)cc(COC(=O)c3cccc(NC(=O)COc4ccc(F)cc4)c3)nc2s1,/,/,.,.,.
COc1ccccc1CNC(=O)c1sc2nc3n(c(=O)c2c1C)CCC3,/,/,.,.,.
CCOc1ccc(Nc2nc(-c3cccc(Cl)c3)c3c(n2)-c2ccccc2OC3)cc1,/,/,.,.,.
CCn1cc(C(=O)OCC(=O)c2cc(C)n(-c3ccc(OC(F)F)cc3)c2C)c(=O)c2ccc(C)nc21,.,.,.,.,-32.3
COc1cccc(Cc2nc3ccccc3nc2SCC(=O)Nc2ccccc2F)c1,/,/,.,.,.
Cc1ccc(C(=O)N/C(=C\c2ccc(Cl)cc2)C(=O)NC2CCCCC2)cc1,/,/,.,.,.
Cc1ccc(Cl)cc1N1CCN(CCNC(=O)Nc2ccccc2Cl)CC1,/,/,.,.,.
Cc1ccccc1OCc1nc2ccccc2c(=O)n1/N=C/c1cccc([N+](=O)[O-])c1,.,.,.,.,-32.0
